Common to all, as to test: universal protein binding microarray (PBM); transcription factors of Arabidopsis thaliana; high values mean tight binding
The target of one experiment is T1, GST-ANAC092(1-176) (Arabidopsis thaliana, UniProt Q9FKA0 1-176).
T1 sequence: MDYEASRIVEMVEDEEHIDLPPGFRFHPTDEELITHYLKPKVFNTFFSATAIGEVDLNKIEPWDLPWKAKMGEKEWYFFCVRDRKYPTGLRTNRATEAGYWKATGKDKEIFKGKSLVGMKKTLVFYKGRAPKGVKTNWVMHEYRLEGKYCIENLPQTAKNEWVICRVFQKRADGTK
To be noted: protein: recombinant; tags: GST; chain copies: 2; dsDNA, one strand shown. The essentials: (§1)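 For zinc-finger proteins, zinc acetate was added while GST-tagged NAC-domain, full-length or DNA-binding-domain proteins were induced in cells. Purification used glutathione–Sepharose 4B, and quantification used A280 or anti-GST western blot. Custom all-10-mer Agilent 4 × 180K arrays, made double-stranded by primer extension, each received a protein at 200 to 500 nM final in duplicate. Scoring covered gapped and ungapped 8-mers, with binding given as the normalised enrichment score (E-score).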

The next experiment has as its target T2, GST-ANAC019 NAC domain (Arabidopsis thaliana, UniProt Q9C932 14-162).
T2 sequence: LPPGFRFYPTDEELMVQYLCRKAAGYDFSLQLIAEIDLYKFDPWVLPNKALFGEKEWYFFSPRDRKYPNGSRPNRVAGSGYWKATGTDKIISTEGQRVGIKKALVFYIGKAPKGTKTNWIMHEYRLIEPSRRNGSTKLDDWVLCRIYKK
To be noted: protein: recombinant; tags: GST; chain copies: 2; dsDNA, one strand shown. The gist of the method:
as §1

For experiment [1], the target named is T3, GST-ANAC092(1-285) full length (Arabidopsis thaliana, UniProt Q9FKA0 1-285).
T3 sequence: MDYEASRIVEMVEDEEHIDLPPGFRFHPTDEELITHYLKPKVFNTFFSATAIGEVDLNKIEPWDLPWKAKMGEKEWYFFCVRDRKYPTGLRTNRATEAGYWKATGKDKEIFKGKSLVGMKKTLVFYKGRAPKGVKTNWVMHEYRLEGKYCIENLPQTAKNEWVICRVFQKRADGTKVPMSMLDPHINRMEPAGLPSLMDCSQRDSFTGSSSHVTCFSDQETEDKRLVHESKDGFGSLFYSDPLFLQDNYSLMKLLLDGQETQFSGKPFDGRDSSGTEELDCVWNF
To be noted: protein: recombinant; tags: GST; chain copies: 2; dsDNA, one strand shown. The gist of the method: as §1

A further experiment concerns the target T4, GST-NAP(1-166) (Arabidopsis thaliana, UniProt O49255 1-166).
T4 sequence: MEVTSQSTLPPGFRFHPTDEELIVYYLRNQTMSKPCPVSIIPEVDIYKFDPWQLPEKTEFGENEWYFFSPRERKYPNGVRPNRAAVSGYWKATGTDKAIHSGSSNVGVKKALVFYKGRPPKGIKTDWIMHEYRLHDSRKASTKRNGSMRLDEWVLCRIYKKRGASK
To be noted: protein: recombinant; tags: GST; chain copies: 2; dsDNA, one strand shown. The essentials: as §1

In another experiment the target is T5, GST-NST2(1-184) (Arabidopsis thaliana, UniProt Q9M274 1-184).
T5 sequence: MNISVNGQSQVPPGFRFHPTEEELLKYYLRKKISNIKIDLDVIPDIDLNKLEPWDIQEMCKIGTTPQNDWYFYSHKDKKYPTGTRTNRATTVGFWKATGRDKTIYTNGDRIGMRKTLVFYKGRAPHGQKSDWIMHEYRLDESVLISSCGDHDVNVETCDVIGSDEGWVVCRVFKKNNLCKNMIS
To be noted: protein: recombinant; tags: GST; chain copies: 2; dsDNA, one strand shown. The essentials: as §1

For a further experiment, the target named is GST-WRKY1(266-371) (Arabidopsis thaliana, UniProt Q9SI37 266-371). To be noted: protein: recombinant; tags: GST; dsDNA, one strand shown. The essentials:
as §1

The target in the next experiment is GST-NTL6(1-168) (Arabidopsis thaliana, UniProt Q9SCK6 1-168). To be noted: protein: recombinant; tags: GST; chain copies: 2; dsDNA, one strand shown. The gist of the method:
as §1

The target of a further experiment is T6, GST-NTL8 NAC domain (Arabidopsis thaliana, UniProt Q9XIN7 14-156).
T6 sequence: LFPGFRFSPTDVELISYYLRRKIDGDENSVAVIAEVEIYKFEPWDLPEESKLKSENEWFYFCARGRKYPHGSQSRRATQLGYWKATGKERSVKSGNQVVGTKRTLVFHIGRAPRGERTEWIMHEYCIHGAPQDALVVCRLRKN
To be noted: protein: recombinant; tags: GST; chain copies: 2; dsDNA, one strand shown. The gist of the method: as §1

The next experiment concerns the target T7, GST-ANAC055(1-171) (Arabidopsis thaliana, UniProt Q9LDY8 1-171).
T7 sequence: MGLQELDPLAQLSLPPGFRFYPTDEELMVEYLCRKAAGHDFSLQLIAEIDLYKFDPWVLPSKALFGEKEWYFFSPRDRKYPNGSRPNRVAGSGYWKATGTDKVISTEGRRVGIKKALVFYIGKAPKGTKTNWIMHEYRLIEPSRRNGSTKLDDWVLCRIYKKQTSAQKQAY
To be noted: protein: recombinant; tags: GST; chain copies: 2; dsDNA, one strand shown. The gist of the method: as §1

The next experiment deals with T8, GST-ATAF1 NAC domain (Arabidopsis thaliana, UniProt Q39013 7-158).
T8 sequence: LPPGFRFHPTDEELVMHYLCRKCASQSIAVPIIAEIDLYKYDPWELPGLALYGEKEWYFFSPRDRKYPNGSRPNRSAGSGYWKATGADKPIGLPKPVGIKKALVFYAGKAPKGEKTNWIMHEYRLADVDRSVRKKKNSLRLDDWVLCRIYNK
To be noted: protein: recombinant; tags: GST; chain copies: 2; dsDNA, one strand shown. The gist of the method:
as §1

The values below come from paper PMC4081100, “A DNA-binding-site landscape and regulatory network analysis for NAC transcription factors in Arabidopsis thaliana”.

Sequence of GST-WRKY1(266-371) (Q9SI37 266-371): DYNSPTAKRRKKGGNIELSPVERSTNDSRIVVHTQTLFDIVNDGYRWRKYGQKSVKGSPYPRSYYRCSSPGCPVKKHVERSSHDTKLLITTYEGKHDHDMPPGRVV
Sequence of GST-NTL6(1-168) (Q9SCK6 1-168): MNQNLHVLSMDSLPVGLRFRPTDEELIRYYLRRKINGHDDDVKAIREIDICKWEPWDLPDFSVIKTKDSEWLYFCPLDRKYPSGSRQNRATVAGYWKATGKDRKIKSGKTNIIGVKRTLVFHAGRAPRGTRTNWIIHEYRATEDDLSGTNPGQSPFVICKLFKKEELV

Regarding AGTCAAGG, the binding signal with GST-ANAC092(1-176) was 0.104 E-score; in the experiment with GST-ANAC019 NAC domain, 0.0733 E-score; in [1], 0.139 E-score; with GST-NAP(1-166), 0.0507 E-score; in the experiment with GST-NST2(1-184) it was 0.0876 E-score; with GST-WRKY1(266-371), 0.475 E-score.

In the case of CTGACTTA, the binding signal was 0.195 E-score with GST-NTL6(1-168) and 0.42 E-score with GST-WRKY1(266-371).

ACTTGACC: the binding signal was found to be 0.0892 E-score with GST-ANAC092(1-176); 0.05 E-score in the experiment with GST-ANAC019 NAC domain; 0.0507 E-score in experiment [1]; 0.11 E-score in the experiment with GST-NST2(1-184); 0.0948 E-score in the experiment with GST-NTL8 NAC domain; 0.47 E-score with GST-WRKY1(266-371).

GGTTTGAC: the binding signal with GST-NTL6(1-168) amounted to 0.131 E-score; with GST-ANAC019 NAC domain, 0.0692 E-score; in the experiment with GST-ANAC055(1-171), 0.162 E-score; in the experiment with GST-ATAF1 NAC domain, 0.171 E-score; in experiment [1], 0.116 E-score; in the experiment with GST-NAP(1-166), 0.0603 E-score. The binding signal in the experiment with GST-NST2(1-184) is 0.177 E-score; with GST-WRKY1(266-371), 0.483 E-score.

As to CAGTCAAG, the binding signal was determined as 0.051 E-score in the experiment with GST-ANAC092(1-176), 0.063 E-score in experiment [1], 0.0503 E-score with GST-NTL8 NAC domain and 0.444 E-score in the experiment with GST-WRKY1(266-371).

With GGTCAACC, the binding signal in the experiment with GST-ANAC092(1-176) worked out at 0.144 E-score; with GST-ANAC019 NAC domain it was 0.0527 E-score; with GST-ATAF1 NAC domain, 0.0896 E-score; in experiment [1] it was 0.061 E-score; in the experiment with GST-WRKY1(266-371), 0.491 E-score.

Consider GGCTTGAC, for which the binding signal in the experiment with GST-ANAC092(1-176) amounted to 0.0969 E-score; with GST-WRKY1(266-371), 0.452 E-score.

As for GTTGACCA, the binding signal stood at 0.131 E-score with GST-ANAC092(1-176) and 0.492 E-score in the experiment with GST-WRKY1(266-371).

In the case of CGGTCTTC, the binding signal with GST-WRKY1(266-371) stood at 0.438 E-score.

Regarding AGGTCAGA, the binding signal with GST-NTL6(1-168) was determined as 0.0962 E-score; with GST-WRKY1(266-371) it was 0.449 E-score.

Turning to ACTGGTCA, the binding signal with GST-ANAC092(1-176) is 0.127 E-score; in the experiment with GST-WRKY1(266-371), 0.433 E-score.

As to AGTCCACG, the binding signal came out at 0.062 E-score with GST-ANAC092(1-176), 0.0759 E-score with GST-ANAC019 NAC domain and 0.438 E-score with GST-WRKY1(266-371).

For CTCTTGAC, the binding signal with GST-ANAC092(1-176) stood at 0.059 E-score; with GST-ANAC019 NAC domain, 0.0833 E-score; with GST-ATAF1 NAC domain, 0.0783 E-score; with GST-NAP(1-166), 0.0978 E-score; with GST-WRKY1(266-371), 0.449 E-score.

On to CAAGTCAA, for which the binding signal was found to be 0.0929 E-score with GST-ANAC092(1-176), 0.0933 E-score with GST-ATAF1 NAC domain, 0.234 E-score in [1] and 0.486 E-score with GST-WRKY1(266-371).

With GCGTGGAC, the binding signal with GST-ANAC092(1-176) worked out at 0.0916 E-score; in the experiment with GST-ANAC019 NAC domain it was 0.0892 E-score; in [1] it was 0.19 E-score; with GST-WRKY1(266-371), 0.404 E-score.

Turning to CTGACCGC, the values for the binding signal with GST-ANAC092(1-176) and in the experiment with GST-WRKY1(266-371) were 0.0725 E-score and 0.425 E-score, respectively.

In the case of AGGTCAAC, the binding signal with GST-ATAF1 NAC domain came out at 0.051 E-score.
